Data on 21 compounds can be found in PubChem BioAssay (NCATS).

Records with an inconclusive call do not appear. Where a call stands in place of a potency, no number is given. Activity calls are given as the source filed them. The call rests on the fitted dose curve; in most records, active means well fitted inhibition curve with a large enough effect; inconclusive means small, poorly fitted or top-dose-only effect; inactive means flat fitted curve, though single readings scatter.

For this assay, the target named is Calcium and integrin-binding protein 1 (Homo sapiens) (UniProt Q99828). In words: Primary qHTS for Identification of Calcium Integrin Binding Protein 1 (CIB1) Competitor (AID 1508620). Further: top concentration of the series differs between compounds. The note with it: CIB1-GST / FITC-alphaIIb peptide fluorescence polarization; series mostly up to 114 µM. An outline of the steps: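 Fluorescence polarization competition: GST-tagged CIB1 (1 uM final) preincubated with compound 15 min at room temperature, then FITC-labelled alphaIIb peptide (100 nM final) added. After 15 min at room temperature, polarization read at Ex 480/Em 540.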
Calcium and integrin-binding protein 1 (Homo sapiens), sequence (Q99828 whole entry, looked up): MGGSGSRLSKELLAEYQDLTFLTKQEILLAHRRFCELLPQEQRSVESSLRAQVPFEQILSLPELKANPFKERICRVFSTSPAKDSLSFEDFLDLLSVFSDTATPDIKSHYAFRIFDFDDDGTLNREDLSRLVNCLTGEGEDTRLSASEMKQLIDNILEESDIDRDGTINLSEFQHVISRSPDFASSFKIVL
Background: qHTS replaces the single test concentration by a dilution series.
With `Cc1ccc(CCN2C(=O)c3ccc(C(=O)O)cc3C2=O)cc1`, the Potency result was “inactive”.

For the compound `Clc1ccc(CN(CCCNc2ncnc(NCCCc3cnc[nH]3)n2)c2ccc(Br)cn2)cc1Cl`, the Potency entry is “inactive”.

Consider `C[C@H](NC(c1ccc(F)cc1)c1ccc2cccnc2c1O)c1ccccc1` (stereo partly specified), for which the Potency entry was “inactive”.

For `N#Cc1nc(Nc2ccc3ccccc3c2)nc(NC2CCCC2)n1`, the Potency entry was “inactive”.

In the case of `Cc1cc(C)nc(NC(=S)N2CCN(c3ccc(Cl)cc3[N+](=O)[O-])CC2)c1`, the Potency result was “inactive”.

Regarding `Cc1cc2c(s1)c1cnn(Cc3cc(F)cc(F)c3F)c(=O)c1n2C`, the Potency entry was “inactive”.

`CC(C)(C)OC(=O)N1CCN(c2ccc(NCc3ccc(-c4ccc(C#N)cc4)s3)cc2)CC1`: the Potency entry was “inactive”.

As for `O=C(Nc1ccccc1)OCc1c(-c2ccccc2)no[n+]1[O-]`, the Potency entry is “inactive”.

Take `O=S(=O)(c1ccc2c(c1)OCCO2)N1CCN(S(=O)(=O)c2ccccc2OC(F)(F)F)CC1`: the Potency result was “inactive”.

As for `O=C1CCCC2=C1C(c1[nH]ncc1Cl)NC(=NCc1cccnc1)N2` (stereo unspecified), the Potency entry is “inactive”.

As to `O=C(Nc1ccc(Cl)nc1)Nc1nnc(-c2ccncc2)s1`, the Potency result is “inactive”.

For `N#Cc1ccc(C(=O)NCC(=O)OC(C(=O)Nc2cc(C(F)(F)F)ccc2Cl)c2ccccc2)cc1` (stereo unspecified), the Potency result is “inactive”.

Take `Cc1cc(NS(=O)(=O)c2ccc(NC(=O)Cc3ccc4ccccc4c3)cc2)no1`: the Potency result was “inactive”.

In the case of `CCSC1=NS(=O)(=O)c2ccccc21`, the Potency result is “inactive”.

On to `COc1cccc(NC(=S)N2CCN(c3cccc(C(F)(F)F)n3)CC2)n1`, for which the Potency entry was “inactive”.

As for `COc1ccc(-c2cnc(N3CCC(C(N)=O)CC3)s2)cc1OC`, the Potency entry is “inactive”.

With `CSc1ccc(-c2cnc(N3CCC(C(N)=O)CC3)s2)cc1`, the Potency result is “inactive”.

Turning to `Cc1ccc(NS(=O)(=O)c2ccc3c(c2)CCC(=O)N3)cc1F`, the Potency entry is “inactive”.

As to `O=C(CN1C(=O)N/C(=C\c2cccn2-c2cccc(C(=O)O)c2)C1=O)Nc1ccc(Cl)cc1`, the Potency entry is “inactive”.

As to `CC(C)(C)[C@H](NC(=O)c1ccc(N)c(Cl)c1)C(=O)N1CCC[C@H]1C(=O)N[C@H](C#N)Cc1nn[nH]n1`, the Potency entry was “inactive”.

For the compound `O=C(NC(c1ccco1)c1cc(Cl)c2cccnc2c1O)c1ccccc1` (stereo unspecified), the Potency entry is “inactive”.
